Hits are enriched below; roughly 9.6% of the tested compounds scored in any of these assays.
Lmaj promast: Leishmania major promastigote growth inhibition, primary screen; Leishmania major promastigotes, resazurin fluorescence viability; inhibition, % at 10 µM; 200,000 compounds, 9% hits; AID 1063, 2008; in the data active = inhibition above about 50%;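 note: promastigotes grown with compound for 44 hours at 28 °C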
HCT116 PTEN-null: growth suppression of PTEN-null HCT116, primary screen, cell-based, CellTiter-Glo; HCT116 PTEN-null viability, 60 h; hits give low values; viability, % at 10 µM; 140,000 compounds, 1.2% hits; AID 827, 2007;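 active = viability at or below a set limit, 4 SD under the median of all tested compounds, cut at about 3.7% in these data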;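 note: PTEN knockout HCT116 line with beta catenin targeted HCT116 as companion control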
HCT116 bCat-KO: primary screen for growth suppressors in beta-catenin knockout HCT116 cells (colon tumor, human) | HCT116 beta-catenin knockout viability, CellTiter-Glo, 60 h; hits give low values | AID 818, 2007 | 140,000 compounds, 1.5% hits | viability, % at 10 µM;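 active = viability at or under a set limit, the compound median less 4 SD, cut at about 6% in these data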
Insulin prom up: insulin promoter activators in MIN6 cells, imaging, high-content screening, mouse beta cells | z-score at 5 µM | 190,000 compounds, 0.3% hits | MIN6 insulin promoter-GFP reporter; hits give high values | AID 1625, 2009;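 active = z-score above 3 at 5 µM with at least 500 cells counted in the well; inconclusive = wells under 500 cells, flagged as cytotoxic or low count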
INS promoter inh: inhibitors of insulin promoter-driven GFP, primary screen, imaging, TRM-6 cells (human fetal islet line), eGFP reporter, cell count; 130,000 compounds, 0.9% hits; AID 1273, 2008; reporter expression induced with tamoxifen; inhibition, % at 2 µM;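 active = inhibition above the mean plus 3 SD, with well images judged a real hit on visual review, cut at about 60% in these data, passing the limit was not always enough; inconclusive = inhibition over the cutoff but images rejected on review; inactive = inhibition not above the cutoff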
Autophagy HCS: autophagy modulators in MEF cells, primary screen, imaging, high-content, MEF GFP-LC3. AID 463193, 2010. 190,000 compounds, 0.98% hits. calls only at 10 µM (by protocol). MEF GFP-LC3 puncta imaging; test concentration mostly 10 µM;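 active = percentage of spot-positive cells more than 3 SD above its plate mean, without a fluorescence outlier flag or 80% toxicity; inconclusive = no clear call, values can overlap the other calls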
Numbers stand for hits; - = inactive; ? = inconclusive; . = no result given; + = active, no number.

SMILES | Lmaj promast | HCT116 PTEN-null | HCT116 bCat-KO | Insulin prom up | INS promoter inh | Autophagy HCS
COc1cc(CNn2cn[nH]c2=S)cc(Br)c1OCc1ccccc1F | - | . | . | - | . | -
Cc1ccc(-c2nc(NCc3ccco3)c3ccccc3n2)cc1 | 100 | - | - | - | - | -
Cc1ccc2[nH]c(=O)c(CN(Cc3ccc4c(c3)OCO4)Cc3nnnn3Cc3ccco3)cc2c1 | 100.0 | - | - | - | - | -
O=C(NC1CCCCC1)C(c1cccnc1)N(C(=O)CCl)c1ccc(F)cc1 (centres undefined) | 77.6 | 3.0 | 4.2 | . | . | -
CCC1CCCCN1C(=O)CSc1nc2ccsc2c(=O)n1Cc1ccccc1 (centres undefined) | 58 | - | - | - | - | -
COc1ccc(/C=C/C(=O)NC2CCCCCCC2)cc1S(=O)(=O)N1CCOCC1 | 88 | - | - | - | - | -
O=C1CCCC2=C1C(c1ccco1)Nc1ccc(C(=O)c3ccccc3)cc1N2 (centres undefined) | 73 | - | - | - | . | -
O=C(O)[C@H](Cc1ccccc1)NC(=O)N1CCOCC1 | 70.4 | - | - | - | - | -
CCOC(=O)c1c(NC(=O)C2CCCN(S(=O)(=O)c3ccccc3)C2)sc2c1CCCC2 (centres undefined) | 81 | - | - | - | - | -
CC(C)c1[nH]nc2c1C(C(C)C)C(C#N)=C(N)O2 (centres undefined) | 69 | - | - | - | - | -
COc1cccc(Oc2ccc3nnc(C(F)(F)F)n3n2)c1 | - | . | . | - | - | -
CO/N=C(\Cn1ncc(N2CCCC2)c(Br)c1=O)c1ccc(Cl)cc1 | 71 | - | - | - | - | -
CC(C)CC(=O)NC(c1cccs1)c1ccc2cccnc2c1O (centres undefined) | 100 | . | . | - | - | -
CC(C)N1CCC(N2CCN(Cc3ccc4nonc4c3)CC2CCO)CC1 (centres undefined) | . | . | . | - | . | .
CCOC(=O)c1c(NC(=O)CSc2nc(C)cc(C)c2C#N)sc(C(C)=O)c1C | - | - | - | - | . | +
C=CCN1C(=O)CSc2ccc(C(=O)NCc3ccco3)cc21 | - | - | - | - | . | -
CC(C)(CCl)C(=O)Nc1ccc(C(F)(F)F)cc1 | - | . | . | - | 84.6 | -
Cc1ccc(CNc2ccc3c(c2)OCO3)c(C)c1 | 99.2 | - | - | . | - | +
N#C/C(=C\c1cccc(Oc2ccccc2)c1)C(=O)N1CCOCC1 | - | . | . | - | . | -
CC(C)c1nc(SCC(=O)c2ccc(F)cc2)c2ccccc2n1 | - | . | . | - | . | -
O=c1[nH]cnc2scc(-c3ccccc3)c12 | - | - | - | - | - | -
COc1ccc(C(=O)c2coc(-c3ccccc3C(=O)O)c2C(=O)O)cc1 | - | - | - | - | - | -
CCC1=NN2C(=N)/C(=C\c3cccn3-c3ccc(Br)cc3)C(=O)N=C2S1 | - | . | . | . | - | -
O=C(NCCF)[C@H]1C[C@@H]1[C@H](NP(=O)(c1ccccc1)c1ccccc1)c1ccccc1 | - | - | - | - | - | -
COc1ccc(-c2nc3oc4cc(OC)ccc4c(=O)c3c(=O)n2Cc2ccco2)cc1 | 73 | - | - | - | - | -
SMILES | Lmaj promast | HCT116 PTEN-null | HCT116 bCat-KO | Insulin prom up | INS promoter inh | Autophagy HCS
CCOc1ccccc1N(CC(=O)NC(C)(C)C)C(=O)Cn1nnc(-c2ccc(C)o2)n1 | 60 | - | - | - | - | -
NC(=S)N/N=C/c1ccc(-c2cc(Cl)cc(Cl)c2)o1 | 97.4 | - | - | - | - | -
Cc1ccccc1-n1c(SCC(=O)N/N=C/c2sccc2C)nc2ccccc2c1=O | 86.2 | - | - | - | - | -
CC(C)NC(=S)N/N=C/C1=CCC2CC1C2(C)C (centres undefined) | 99.7 | - | - | - | . | -
CCc1ccc(N(CC(=O)Nc2ccccc2C(=O)N2CCOCC2)S(C)(=O)=O)cc1 | 50.9 | - | - | - | - | -
Cc1nc(-n2[nH]c3c(c2=O)CCCC3)[nH]c(=O)c1Cc1ccccc1 | 96.5 | 3.2 | 5.3 | . | - | +
COc1ccc(/C=C2\CC/C(=C\c3ccc(OC)c(OC)c3)C2=O)cc1OC | - | - | - | - | - | -
COc1ccc(-c2csc(NC(=O)CSc3nc(SC)ns3)n2)cc1 | 52 | - | - | - | - | -
COc1cccc(/C=N/N2CCN(C)CC2)c1 | - | - | - | . | 73 | -
COc1cc(NC(=O)C2CCCN(S(=O)(=O)c3cnc[nH]3)C2)cc(OC)c1 (centres undefined) | - | - | - | - | . | -
Cc1ccc2c(c1)Sc1ccccc1CC2=O | - | - | - | - | - | -
O=C(Nc1cccc(Cl)c1)NC1CC2CCC(C1)N2Cc1ccco1 (centres undefined) | - | . | . | - | . | -
COc1ccccc1NC(=S)N1CCC(NC(=O)NC23CC4CC(CC(C4)C2)C3)CC1 | 97 | - | - | - | . | -
CC(C)C(=O)NC(c1ccc([N+](=O)[O-])cc1)c1c(O)ccc2ccccc12 (centres undefined) | 97 | 1.8 | 2.0 | - | - | -
CC1CN(Cc2ccccc2)c2nc3c(c(=O)n(C)c(=O)n3C)n2C1 (centres undefined) | - | - | - | - | - | -
CCC(Sc1nc2ccccc2s1)C(=O)Nc1cc(C)on1 (centres undefined) | 67.2 | - | - | - | - | -
COc1cccc(N(C(=O)c2cnccn2)C(C(=O)NC2CCCCC2)c2ccc(Cl)cc2)c1 (centres undefined) | - | - | - | - | - | -
Cc1ccc(NC(=O)C2(c3ccccc3)CC2(Cl)Cl)cc1C (centres undefined) | 67.4 | - | - | - | - | -
CC(=O)Nc1sc2c(c1-c1nc3ccccc3s1)CCN(C(C)C)C2 | 100 | . | . | ? | . | -
COc1ccc(CN2CCC(C(=O)NCCc3ccc(OC)c(OC)c3)CC2)c(OC)c1 | - | - | - | - | - | -
COc1ccc(CN2CCN(c3ccccn3)CC2)c(OC)c1 | - | - | - | - | - | -
Cc1cc2cc(CN(Cc3ccc4c(c3)OCO4)Cc3nnnn3C3CCCC3)c(=O)[nH]c2cc1C | - | - | - | - | . | -
O=c1[nH]c2cc3ccccc3cc2nc1C(F)(F)F | - | . | . | - | . | -
O=C(Cn1c(=O)oc2cc(S(=O)(=O)N3CCCC3)ccc21)N1CCCC1 | - | - | - | - | . | -
Cc1cccc(NC(=O)c2cc(NC(=O)c3ccco3)ccc2N2CCCCC2)c1 | - | - | - | - | - | -
SMILES | Lmaj promast | HCT116 PTEN-null | HCT116 bCat-KO | Insulin prom up | INS promoter inh | Autophagy HCS
O=C(Nc1cccc(Cl)c1)Nc1ccccc1C(=O)NCc1ccco1 | - | - | - | . | - | -
CCOC(=O)N/N=C\c1ccc(-c2cc(Cl)ccc2Cl)o1 | - | . | . | - | . | -
Cc1cc(C)c(C)c(OCC(=O)O/N=C(\N)c2ccccn2)c1 | - | - | - | . | . | -
COc1ccc(CN=C2NN=C(c3cccc(OC)c3)CS2)cc1 | 87 | . | . | - | . | -
CCOC(=O)c1nn(-c2ccccc2)c(=O)c(C#N)c1C | - | - | - | - | - | -
CN1/C(=C\C(=O)c2cccc(S(=O)(=O)N3CCCCC3)c2)C(C)(C)c2ccccc21 | 98.9 | - | - | - | - | -
CSc1nnc(-c2ccccc2)o1 | - | - | - | - | - | -
CCOC(=O)c1c(NC(=O)COC)sc(C)c1C | - | - | - | - | ? | -
COc1ccc(OC)c(/C=C/c2c([N+](=O)[O-])c(=O)n(C)c(=O)n2C)c1 | - | . | . | - | . | -
Nc1ccc(O)cc1C(=O)OCC(=O)C12CC3CC(CC(C3)C1)C2 | - | - | - | - | - | -
O=C(CSc1nc2ccccc2c(=O)n1Cc1ccco1)N1CCN(c2ccccc2)CC1 | - | - | - | - | - | -

Screening data (PubChem)
